Compound activity (PubChem)
TROY NFkB inh – blocks TROY-dependent signaling in reporter cells; 0.98% of 360,000 active; inhibition, % at 10 µM; Q293 LMP1-TROYcd NF-kB luciferase reporter, 4 h; AID 1347056;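 active means compounds whose plate-normalised and pattern-corrected inhibition of the luciferase reporter signal at the single screening dose is 50% or more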
KKLEB cytotox – CF airway cell cytotoxicity counter-screen; 0.36% of 360,000 active; AID 602141; activity change (cytotoxicity), % at 5 µM; KKLEB CF airway cells viability, ATPlite luminescence, overnight; active compounds read low; cells stimulated with P. aeruginosa culture filtrate;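 active means corrected activity change at or below -50% at 5 µM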
TWEAK-Fn14 inh – TWEAK-Fn14 signaling inhibition; TWEAK-stimulated Fn14 reporter cells, luciferase luminescence, 8 h; inhibition, % at 10 µM; 2% of 360,000 active; in the data active means inhibition above about 50%
HIF-2a block – blocks HIF-2a reporter activity | AID 624352 | inhibition, % at 18.8 µM | 786-0 RCC cells HIF-2a reporter, luciferase luminescence, overnight | 0.72% of 360,000 active;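 active means inhibition of the luminescence signal of 40% or more relative to plate controls, in a single-dose primary screen at 18.75 µM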
Peg3 promoter – Peg3 promoter activity inhibition; HeLa PEG-Prom luciferase reporter, luminescence, overnight; inhibition, % at 20 µM; 1.7% of 360,000 active; AID 588405;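 active means inhibition of at least 50% at 20 µM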
CF NFkB block – inhibitors of cystic fibrosis induced NF-kB. 0.86% of 360,000 active. AID 588850. inhibition, % at 5 µM. KKLEB NF-kB-GFP reporter, PAF-induced, GFP fluorescence overnight;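 active means at least 50% inhibition at 5 µM, scaled per plate between neutral and stimulator controls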;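 further: PAF is a Pseudomonas aeruginosa culture filtrate used as stimulus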
Numbers stand for hits; - = inactive; . = no result given. A selection: hits, their analogues and other compounds. The true share with any hit is near 3.9%.

SMILES | TROY NFkB inh | KKLEB cytotox | TWEAK-Fn14 inh | HIF-2a block | Peg3 promoter | CF NFkB block
CCOC(=O)c1[nH]c2ccccc2c1NC(=O)c1ccc(Br)o1 | - | - | 66 | - | - | -
Cc1cc(Nc2cccc(Cl)c2)nc(N2CCOCC2)n1 | 91 | - | 92 | - | - | -
Cc1ccc(NC(=O)c2cc(-c3cc(F)ccc3OCC3CCCO3)n[nH]2)cc1NS(C)(=O)=O (centres undefined) | - | - | - | - | - | -
Cc1ccc(NC(=O)Cc2c(C(=O)O)n(C)c3ccccc23)cc1F | - | - | - | - | - | -
Cc1cccc(CSc2nnc(CCCCCNC(=O)OC(C)(C)C)o2)c1 | 72 | - | - | - | - | -
CCCCC(=O)NNC(=O)c1c(O)c2ccccc2[nH]c1=O | - | - | - | - | - | -
NC(=O)C1CCN(C(=O)CN(c2cccc(Cl)c2)S(=O)(=O)c2ccccc2)CC1 | - | - | - | - | - | -
O=[N+]([O-])c1cc(C(F)(F)F)cc([N+](=O)[O-])c1NCCNC(=S)Nc1cccc(F)c1 | 68.5 | - | - | - | - | -
Cc1ccc(Cn2c(N)c(S(=O)(=O)c3cccs3)c3nc4ccccc4nc32)cc1 | 63 | - | - | - | - | -
CC(=O)c1csc(COc2cc(Cl)cc(Cl)c2)n1 | - | - | - | - | - | -
CC(=O)NCCNC(=O)c1cccc(NS(=O)(=O)c2ccc3c(c2)OCCO3)c1 | - | - | - | - | - | -
CCC(CC)COC(=O)C1=C(C)NC(=O)NC1c1ccccc1Br (centres undefined) | - | - | 81 | - | - | -
Cc1cccc(NC(=O)c2sc3nc4c(c(-c5cccs5)c3c2N)CN(C)CC4)c1 | - | - | - | - | - | -
CC(=O)NC1=NC(=O)/C(=C/c2cn(C(C)=O)nc2-c2ccccc2)S1 | - | - | 74.2 | - | - | 57.1
CCCCNCC(O)(c1ccc(Cl)cc1)c1ccc(Cl)cc1 | - | - | - | - | 63 | -
Cc1cc(C)cc(N=c2c([N+](=O)[O-])nn(-c3ccc4c(c3)OCCO4)n2O)c1 | - | - | - | - | - | -
Cc1ccc(C(=O)N/C(=C/c2ccc(-c3ccc([N+](=O)[O-])cc3)o2)C(=O)NCCCN(C)C)cc1 | - | - | - | - | 109.2 | -
O=C(C[C@H]1C=C[C@@H](NS(=O)(=O)c2ccccc2)[C@@H](CO)O1)NCc1ccc(Cl)c(Cl)c1 | . | . | . | - | . | .
COc1cccc(C(=O)Nc2nnc(-c3cccs3)s2)c1 | - | - | 70 | - | - | -
CC1CC(C)(C)NC(=S)N1CCC(=O)N1c2ccccc2CC1C (centres undefined) | - | - | - | - | - | -
CN1C(=O)[C@H]2[C@@H](c3ccc(F)cc3)N3C(=O)c4ccccc4NC(=O)[C@@]3(C)[C@H]2C1=O | - | - | - | - | - | -
CC(NC1CCCC1)c1ccccc1 (centres undefined) | 76 | - | - | - | - | -
CN(C)CCCN(C(=O)c1ccc2c(c1)CCCC2)c1nc2ccc(Cl)cc2s1 | - | - | - | - | 107.7 | -
CC(C)(C)c1ccc(/C=C/C(=O)NC2=NCCS2)cc1 | 53 | - | 50 | - | - | -
[O-]/C(=C(\C(=S)Nc1cccc2ccccc12)[n+]1ccccc1)c1ccc(OC(F)F)cc1 | 82 | - | - | - | - | -
SMILES | TROY NFkB inh | KKLEB cytotox | TWEAK-Fn14 inh | HIF-2a block | Peg3 promoter | CF NFkB block
O=C(CSc1nc(-c2ccco2)cc(C(F)(F)F)n1)NC1CCCCCCC1 | . | - | - | - | - | -
N#Cc1cc(C(=O)c2cc(Cl)ccc2O)cn(-c2ccccc2)c1=O | - | - | - | - | - | -
Cc1ccccc1OCC(=O)NNC(=O)C1CCN(c2ncnc3sc(C)c(C)c23)CC1 | 53 | - | - | - | - | -
O=C1/C(=C\c2ccccn2)SC(=S)N1c1ccc(S(=O)(=O)Nc2nccs2)cc1 | - | - | - | - | - | -
CCC(C)Nc1nc(-c2cccc(OC)c2O)nc2ccccc12 (centres undefined) | 60 | - | 64 | - | 54 | -
O=C(COc1cccc2c1CCN(Cc1ccc(Cl)cc1)C2=O)N1CCOCC1 | - | - | - | - | - | -
Cc1cc(C)c(NS(=O)(=O)c2ccc(NC(=O)c3cccs3)cc2)c(C)c1 | 50.9 | - | - | - | - | -
O=C(Oc1cncc(Cl)c1)c1ccco1 | - | - | - | - | - | -
CCOC(=O)CSc1nc(N)c(C#N)c(-c2ccc(OCC)cc2)c1C#N | - | - | - | - | - | -
COc1ccc2sc(-c3ccccc3OC)c(-c3ccc(OCCN(C)C)cc3)c2c1 | - | - | - | - | 89 | -
CN1/C(=C\C(=O)C(F)F)C(C)(C)c2ccccc21 | - | - | - | - | - | -
CCc1ccc2oc(-c3cc(N)ccc3O)nc2c1 | - | - | - | - | - | -
O=C1OCC2=C1C(c1ccc(F)cc1)c1cc3c(cc1N2)OCO3 (centres undefined) | - | - | - | - | - | 59.0
COc1ccc(-c2sc3cc4c(cc3c2C#CC2(N)CCCCC2)OCO4)cc1 | - | - | - | - | 93.4 | -
O=C(NCC(c1cccnc1)N1CCN(c2ccc(F)cc2)CC1)C1CCCCC1 (centres undefined) | - | - | - | - | - | -
Cc1cc(OC(=O)Cc2cccc3ccccc23)c([N+](=O)[O-])c(=O)[nH]1 | - | - | - | - | - | -
Cc1ccc(NC(=O)CSc2nn(-c3ccc(Cl)cc3)c(=S)s2)cc1S(=O)(=O)N(C)C | 52.1 | - | 63.5 | - | - | -
COc1ccc(OCCCN(C)Cc2ccccc2)cc1 | - | - | 76 | - | - | -
Oc1ccc(C[C@H]2CNC(=S)N2C[C@H]2CCCN2C[C@H](Cc2ccccc2)N2C[C@H](Cc3ccc(O)cc3)N(CCc3ccccc3)C2=S)cc1 | - | - | - | - | 75.8 | -
Cc1cc(=O)oc2c(C(=O)/C=C/c3ccccc3)c(O)ccc12 | - | - | - | - | - | -
Cc1nc2oc3ccccc3c(=O)c2c(=O)n1Cc1ccccc1 | - | - | - | - | - | -
O=[N+]([O-])c1ccc2nc(-c3ccc(Cl)cc3)n(OCc3ccccc3)c2c1 | 55.6 | - | - | - | - | -
CC(C)(C)N(Cc1ccccc1)C(=O)COC(=O)c1cccc([N+](=O)[O-])c1 | - | - | - | - | - | -
Cc1nc2nc(-c3ccc(F)cc3)cn2nc1C | - | - | - | - | - | -
O=C(Nc1ccc(F)cc1)c1cccnn1 | - | - | - | - | - | -
COC1=CC(=O)C(OC)=C(OC)C1=O | - | - | - | - | 63 | 58
CN1CCN(c2ccc(S(=O)(=O)N3CCCCC3)cc2NC(=O)COc2cccc(Cl)c2)CC1 | - | - | - | - | - | -
Cc1ccc(SCC(=O)Nc2ccc(N3CCN(c4ccccc4)CC3)c(F)c2)cc1 | - | - | - | - | - | -
